# Measured values taken from PMC5540273 (PLoS ONE, 2017).
# Key:
# Conditions in all cases: concentration: 1 μM, replicates: in singlicate; n = 1
# ULK2 = test system: ULK2
# ULK3 = test system: ULK3
# VEGFR2 = test system: T1, VEGFR2
# T1 construct: gene KDR
# VPS34 = test system: T2, VPS34
# T2 construct: gene PIK3C3
# VRK2 = test system: VRK2
# WEE1 = test system: WEE1
# WEE2 = test system: WEE2
# WNK1 = test system: WNK1
# WNK2 = test system: WNK2
# WNK3 = test system: WNK3
# 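Also: KINOMEscan kinase panel screen.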
Structure (SMILES),%Inh (ULK2) [%],%Inh (ULK3) [%],%Inh (VEGFR2) [%],%Inh (VPS34) [%],%Inh (VRK2) [%],%Inh (WEE1) [%],%Inh (WEE2) [%],%Inh (WNK1) [%],%Inh (WNK2) [%],%Inh (WNK3) [%]
Cn1ccc2ncnc(Nc3ccc(Oc4cccc(Cl)c4)c(Cl)c3)c21,31,38,0,52,0,0,34,0,31,0
CSc1ccc(NC2=C(c3ccccc3Cl)C(=O)NC2=O)cc1 [SB-342411],0,0,0,1,0,2,0,0,3,17
OCCOCCn1ccc2ncnc(Nc3ccc(Oc4cccc(Cl)c4)c(Cl)c3)c21,0,0,0,0,46,0,0,0,0,0
COc1ccc(NC(=O)c2ccc(-c3cc(-c4nnc(C)o4)ccc3C)cc2)cc1 [GW595885],0,24,0,0,25,0,2,0,1,25
Nc1nccc2scc(-c3ccc4c(c3)CCN4C(=O)Cc3cc(F)ccc3F)c12 [GSK2587663],0,6,0,8,0,44,0,33,0,37
CC(C)N1CCC(n2cnc(-c3ccc(F)cc3)c2-c2ccnc(N)n2)CC1 [SB-223132],0,5,0,27,0,17,0,0,0,0
Cl.Cn1ccc(-c2cccc(Nc3ccnc4cc(-c5nccs5)ccc34)c2)n1 [GW525701],0,0,0,0,7,11,0,17,18,50
O=C(Nc1n[nH]c2nc(-c3ccco3)c(Br)cc12)c1ccc(CN2CCCC2)cc1.O=C(O)[C@H](O)[C@@H](O)C(=O)O [SB-742352],0,27,48,0,0,0,4,0,0,0
CN1c2ccc(-c3ccc(C(=O)NCCO)cc3)cc2-c2[nH]ncc2S1(=O)=O,30,0,44,30,0,0,1,0,0,0
C[C@H]1CC[C@@H](C(=O)Nc2ccccc2)CN1c1cc(-c2ccc3c(N)n[nH]c3c2)nc(N)n1 [GSK2283293],0,7,0,0,19,11,14,2,0,17
Nc1nc(-c2cccnc2)c(-c2ccnc3ccccc23)s1 [GW684083],0,18,0,72,16,27,11,0,0,31
COc1ccc(NC(=O)Nc2ccc(C)c(-c3ccc(C(=O)Nc4ccncc4)cc3)c2)cc1 [GSK1398475],0,0,0,0,0,34,11,4,0,2
COc1ccc(Nc2nccc(N3CCC(NC(=O)c4cccc(NC(C)=O)c4)C3)n2)cc1 (stereo not drawn) [GSK1379732],0,11,0,22,41,5,7,0,11,0
CNc1nccc(-c2c(-c3ccc(F)cc3)ncn2CCCN2CCOCC2)n1 [SB-222516],0,17,0,0,0,0,9,1,0,0
COC(=O)c1c(-c2ccccc2)c2cc(Cl)ccc2c(=O)n1Cc1ccc(S(C)(=O)=O)cc1,0,0,0,0,10,0,0,0,4,0
